# GALK inh = inhibitors of human galactokinase | Potency, µM (top dose mostly 57.5 µM), without a hit: at the highest dose activity change, negative = inhibition, most hits filed as inhibitors | Purified GALK, Kinase-Glo residual ATP luminescence | AID 1868 | 0.007% of 270,000 active | P51570; also: potency is read from the fitted curve at half-maximal effect
#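 Human GALK (5 nM) with 35 uM ATP and 100 uM galactose in 20 mM HEPES pH 8.0, 5 mM MgCl2, 60 mM NaCl, 1 mM DTT, 0.01% BSA. After 1 h at room temperature, leftover ATP was read by Kinase-Glo Plus luminescence.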
# TrxR1 substrate = is turned over as a substrate by rat TrxR1; 0.01% of 390,000 active; O89049; purified TrxR1 substrate turnover, NADPH consumption readout; Potency, µM (series often up to 114 µM), for inactives: top-dose activity change, negative = substrate turnover; also: potency is read from the fitted curve at half-maximal effect; nearly all actives have a fitted effect of over 50% in size
#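 Rat TrxR1, dispensed at 90 nM, was prereduced with 400 uM NADPH (final) for 5 min at ~22 deg C, then incubated with compound 15 min before 400 uM selenite. A first-read NADPH fluorescence drop versus no-compound background flagged substrates.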
# PI4K2A inh = inhibitors of human PI4K2A; Q9BTU6; purified PI4K2A, ADP-Glo luminescence, 1 h; stronger effect = lower value; activity change, negative = inhibition, % at 76.9 µM; 0.13% of 420,000 active; AID 1346378; in the data active = activity change below about -50%; inconclusive = mostly about -30% to -49%;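 also: -100% = wells without enzyme as full effect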
# Target sequence (Q9BTU6 whole entry, looked up): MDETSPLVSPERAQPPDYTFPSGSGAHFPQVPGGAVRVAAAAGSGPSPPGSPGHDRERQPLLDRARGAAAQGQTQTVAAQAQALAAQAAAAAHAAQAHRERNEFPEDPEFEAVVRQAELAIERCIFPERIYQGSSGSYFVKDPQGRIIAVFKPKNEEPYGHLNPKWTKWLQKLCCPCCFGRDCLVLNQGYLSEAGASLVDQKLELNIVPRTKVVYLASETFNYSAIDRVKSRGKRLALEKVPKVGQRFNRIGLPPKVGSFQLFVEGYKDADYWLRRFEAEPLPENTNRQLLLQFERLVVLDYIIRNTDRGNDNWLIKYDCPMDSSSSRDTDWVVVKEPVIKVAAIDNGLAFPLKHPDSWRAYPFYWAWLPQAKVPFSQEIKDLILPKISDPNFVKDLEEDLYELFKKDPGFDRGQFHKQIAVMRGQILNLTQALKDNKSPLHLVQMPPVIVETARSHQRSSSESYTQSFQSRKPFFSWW
#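 PI4K2A activity was measured by ADP-Glo luminescence: enzyme (4 ug/mL stock) and phosphatidylinositol (1.2 mM stock) in Tris pH 7.5/MgCl2/EGTA/Triton X-100 buffer were reacted with ATP (300 microM stock) for one hour at ambient temperature.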
# rTrxR1 inhibitor = rat TrxR1 inhibition; recombinant rTrxR1, NADPH fluorescence consumption, selenite substrate; Potency, µM (highest dose often 114 µM), inactives show at the top dose activity change, negative = inhibition, usual class: inhibitors; O89049; 1% of 390,000 active; also: potency is read from the fitted curve at half-maximal effect; nearly all actives have a fitted effect of over 65% in size
#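 Rat TrxR1 (90 nM in the dispensed reagent) was pre-reduced with 400 uM NADPH for 5 min at room temperature, then incubated with compound for 15 min. After 400 uM selenite was added, NADPH fluorescence (Ex 340/Em 450 nm) was followed for 8 min.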
# * hit, by the source's call; i = inactive; u = inconclusive; x = no result shown; [ ] = dose if it differs, or a comment. This is a sample that favours compounds with a hit; in the whole collection about 1.1% have one here. Unless noted, calls follow the shape of the dose curve; as a rule, active = well fitted curve in the direction sought with a large enough effect; inconclusive = small, poorly fitted or top-dose-only effect, or another doubt; inactive = no such curve, though single readings can be large; an effect the other way counts as inactive or inconclusive. Unless noted, % is scaled to controls: 0 for no effect and ±100 for the full control effect.
SMILES,GALK inh,TrxR1 substrate,PI4K2A inh,rTrxR1 inhibitor
Cc1[nH][nH]c(=O)c1C(c1ccc(-c2ccc(Cl)c(C(=O)O)c2)o1)c1c(C)[nH][nH]c1=O,u,-16%[57.1 µM],-59*,-23%[57.1 µM]
C=C1C(=O)C2=CC1CCC(=O)C1(C)CCC(OC(C)=O)C(C)(C)C1CC2O (stereo not given),x,1%,1,50µM*
CCN(CC)c1ccc2nc3ccc(N)cc3[n+](-c3ccccc3)c2c1,x,-7%,u,-13%
Cc1ccc(NC(=O)c2cc3c([nH]c2=O)CC(c2ccccc2)CC3=O)cc1 (stereo not given),x,24%,x,-3%
O=C(NC1CCCCC1)C1COc2ccccc2O1 (stereo not given),x,-3%,3,50µM*
COc1ccc(/C=C2\N=C3CCCCCN3C2=O)cc1OC,-1%,-1%,-2,8%
COc1ccc(C(=O)Cn2cc([N+](=O)[O-])nc2C)cc1,-4%,-2%,0,-7%
COC(=O)C1=C(C)NC(COC(N)=O)=C(C(=O)OC(C)C)C1c1cccc(Cl)c1Cl (stereo not given),x,x,4,x
N#CC1(C#N)OC12CCS(=O)(=O)c1ccccc12 (stereo not given),x,1%,3,50µM*
CCc1cc(SC#N)cc(C)c1NC(=O)CCl,0%,20%[57.1 µM],-26,u
CC(C)=CCC/C(C)=C/CC/C(C)=C/C(=O)OCC(=O)[C@@]1(O)CC[C@H]2[C@@H]3CCC4=CC(=O)C=C[C@]4(C)[C@H]3[C@@H](O)C[C@@]21C,x,x,-2,x
Cc1ccc(C(=O)N/C(=C\c2ccc(-c3ccccc3[N+](=O)[O-])o2)C(=O)NCCCN2CCOCC2)cc1,0%,-7%,0,40µM*
CCOC(=O)N1CCN(CCC(=O)c2ccc(OC)cc2)CC1,0%,5%,7,3.5µM*
CCC(C#Cc1ccccc1)N(C)C(N)=NC(=O)/C=C/c1ccccc1 (stereo not given),x,x,7,x
Cc1cccc(N(C)C(=S)Oc2ccc3c(c2)C2CCC3C2)c1 (stereo not given),x,x,-3,x
Cc1c(NC(=O)Nc2c(Cl)cccc2Cl)c(=O)n(-c2ccccc2)n1C,7%,8%,7,18%
COc1ccccc1/C=C/c1ccnc2ccccc12,x,4%,x,-10%[0.0914 µM]
Cc1ccccc1NC(=O)Cn1c(=O)n(CCc2ccccc2)c(=O)c2sc3ccccc3c21,x,2%,1,3%
C=CCOc1ccccc1CN(C(=O)CCl)c1ccc2c(c1)OCO2,-3%,0%,8,20µM*
Cc1ccc(-c2nc3ccccc3n2C)o1,10%,40%,u,22µM*
CCCCNC(=O)c1ccc2nc(-c3ccco3)c(-c3ccco3)nc2c1,-2%,-3%,u,2.8µM*
CCOc1ccc2c(c1)nc(SCC(=O)c1cccs1)n2C,-3%,8%,-5,u
CCOC(=O)c1c(SCCN2CCCCC2)n(-c2ccccc2)c(=S)n(-c2ccccc2)c1=O,x,-4%,-4,18µM*
CCOC(=O)CSC(=S)NC(=O)c1ccc(OC)cc1,0%,-2%,3,22µM*
O=C(O)CC(C(=O)O)N1C(=O)/C(=C/c2ccc(-c3nc4ccccc4s3)o2)SC1=S (stereo not given),-17%,-30%,u,u
SMILES,GALK inh,TrxR1 substrate,PI4K2A inh,rTrxR1 inhibitor
CCN(C(=O)C1CCCN(c2ncnc3onc(-c4ccc(F)cc4)c23)C1)c1ccccc1 (stereo not given),x,12%[0.457 µM],4,12%
Cc1cc(C)c2[nH]c(=O)c(C(c3nnnn3C(C)(C)C)N3CCN(C(=O)c4ccco4)CC3)cc2c1 (stereo not given),-2%,18%,-5,16µM*
O=C(NCc1cccnc1)/C(=C\c1ccc(-c2ccc(Br)cc2)o1)S(=O)(=O)c1ccccc1,-1%,4%,4,32µM*
O=C(CCS(=O)(=O)c1nc(-c2cccs2)cc(C(F)(F)F)n1)Nc1ccc(OC(F)(F)F)cc1,x,6%,-68*,-3%
Cc1cc(O)c(C=O)c2c1C(=O)Oc1c(CO)c(O)c3c(c1O2)C(O)OC3=O (stereo not given),-16%,-7%,-85*,50µM*
Cn1cccc1CC(=O)N/N=C/C=C/c1ccco1,3%,-4%,u,50µM*
O=C(CCl)N=c1sccn1Cc1cccc2ccccc12,5%,5%,-4,u
CC(=O)N1CCc2cc(CNS(=O)(=O)c3ccc(Br)s3)ccc21,x,4%[57.1 µM],-2,14%[57.1 µM]
CN(C)CCCOC1(Cc2ccccc2)CCCCCC1,x,x,3,x
Cc1cc(Sc2nc(N)ncc2[N+](=O)[O-])ncn1,4%,10%[57.1 µM],-14,1.6µM*
COc1ccccc1NC(=O)C1=C(C)Nc2nc(-c3ccco3)nn2C1c1cccc(C)c1 (stereo not given),x,-7%,-5,-15%
Cn1c(-c2ccc(Br)o2)nc2cc(Br)ccc21,-1%,11%[57.1 µM],-6,u
Cn1c(SCC(=O)N/N=C/c2ccco2)nc2ccccc21,-1%,-2%,1,20%

# Screening results as filed in PubChem BioAssay.
